# Measurements taken from PubChem BioAssay (EPA / NIEHS).
# Inconclusive results are not listed. Calls of active or inactive are those of the source. How the source made its calls: active means hit-call score of the fitted dose curve at least 0.9, where 1 is the maximum; inconclusive means response in the unintended direction; inactive means score below 0.9.
# Experiment: Tanguay_ZF_120hpf_CFIN_legacy: (Legacy) Oregon State University Tanguay Lab 120 Hour Post-fertilization zebrafish Assay for Caudal Fin Malformation (AID 2283649)
# Description: Tanguay_ZF_120hpf_legacy is a whole embryo, multiplexed endpoint assay using zebrafish larvae exposed for 120 hours post fertilization on a 96-well plate.Tanguay_ZF_120hpf_CFIN_legacy is one of one assay component(s) measured or calculated from the Tanguay_ZF_120hpf_legacy assay. It is designed to make measurements of zebrafish development as detected with brightfield microscopy of developing zebrafish embryos.Data from the assay component Tanguay_ZF_120hpf_CFIN_legacy was analyzed into 1 assay endpoints. This assay endpoint, Tanguay_ZF_120hpf_CFIN_legacy, was analyzed in the positive analysis fitting direction relative to DMSO as the negative control and baseline of activity. Using a type of morphology reporter, gain-of-signal activity can be used to understand changes in developmentals as they relate to the whole embryo. To generalize the intended target to other relatable targets, this assay endpoint is annotated to the zebrafish development intended target family, where the subfamily is caudal fin morphogenesis.
# Zebrafish husbandry: Tropical 5D wild-type adult zebrafish were housed in at an approximate density of 1000 per 100 gallon tank at the Sinnhuber Aquatic Research Laboratory, Oregon State University, Corvallis, OR. Each tank was kept at standard laboratory conditions of 28C on a 14-h light/10-h dark photoperiod in fish water consisting of reverse osmosis water supplemented with a commercially available salt (Instant Ocean). Spawning funnels were placed into the tanks the night prior, and embryos were collected and staged. To increase bioavailability, the chorion was enzymatically removed using pronase (63.6mg/ml, >/= 3.5U/mg, Sigma-Aldrich: P5147) at 4 hours post fertilization (hpf) using a custom automated dechorionator.Chemical exposures: Six hpf dechorionated embryos were placed 1 embryo per well in a 96-well plate prefilled with 90 ul of EM using automated embryo placement systems (AEPS). Ten microliters of each row of dilution plate 2 was added to 2 exposure plates. The final DMSO concentration used was 0.64% (vol/vol). Thirty-two embryos were also exposed to 5uM trimethyltin chloride (positive control). Plates were sealed to prevent evaporation and foil covered to reduce light exposure and kept in a 28C incubator. Embryos were statically exposed until 120 hpf. At 24 hpf, embryos were assessed for photomotor response using a custom photomotor response analysis tool (PRAT) and for developmental toxicity endpoints (MO24: mortality at 24 hpf, DP: developmental progression, SM: spontaneous movement, and NC: notochord distortion). At 120 hpf, locomotor activity was measured using Viewpoint Zebralab and assessed for 18 endpoints. Zebrafish acquisition and analysis program (ZAAP), a custom program designed to inventory, acquire, and manage zebrafish data, was used to collect developmental endpoints as either present or absent (i.e., binary responses were recorded). If mortality occurred for an embryo (at either 24 or 120 hpf), the non-mortality endpoints were not measured.
Compound,outcome,AC50
CO[C@@H]1[C@H](OC(=O)NC(=O)CCl)CC[C@]2(CO2)[C@H]1[C@@]1(C)O[C@@H]1CC=C(C)C,inactive,
CN(C)c1ccccc1,inactive,
ClC1=C(Cl)[C@]2(Cl)[C@H]3[C@H]([C@@H]4C=C[C@H]3C4)[C@@]1(Cl)C2(Cl)Cl,inactive,
CC(C)(C)OOC(=O)c1ccccc1,inactive,
CS(=O)(=O)NC(=O)c1cc(Oc2ccc(C(F)(F)F)cc2Cl)ccc1[N+](=O)[O-],inactive,
CC(C)(OOC(C)(C)c1ccccc1)c1ccccc1,inactive,
O=[N+]([O-])C(Br)(CO)CO,inactive,
CC(C)N(Cc1ccccc1)C(=O)C(C)(C)C,inactive,
Oc1ccc2ccc3cccc4ccc1c2c34,,12.4 µM (active)
c1ccc(NNc2ccccc2)cc1,inactive,
Nc1ccc([N+](=O)[O-])cc1,inactive,
CCC12COCN1COC2,inactive,
Nc1ccc(Cl)cc1N,inactive,
O=P(OCCCl)(OCCCl)OCCCl,inactive,
Nc1ccc(Oc2ccc(N)cc2)cc1,inactive,
CCCSC(=O)N(CCC)CCC,inactive,
O=C(O)C1C2CCC(O2)C1C(=O)O (stereo not given),inactive,
N#CC(Br)(Br)C(N)=O,inactive,
c1ccc2c(c1)-c1cccc3cccc-2c13,inactive,
N#CC(Br)Br,inactive,

Compound,outcome,AC50
CNC(=O)Oc1cccc2c1OC(C)(C)C2,inactive,
C=CCc1ccc2c(c1)OCO2,inactive,
Cc1ccc(N)c(N)c1,inactive,
c1ccc(N=Nc2ccccc2)cc1,inactive,
C[C@]12C=CC3=C4CCC(=O)C=C4CC[C@H]3[C@@H]1CC[C@@H]2O,inactive,
CCOc1cccc(C2(N3CCN(c4ccccc4)CC3)CCC(C)CC2)c1 (stereo not given),inactive,
Cc1cccc(N)c1N,inactive,
OCCCl,inactive,
[Cl-].[Cl-].[Hg+2],,1.08 µM (active)
C[N+](C)(C)CC1CO1 (stereo not given),inactive,
O=C(Nc1ccccc1)c1ccccc1I,,45 µM (active)
CCCCCCCCOC(=O)c1ccc(C(=O)OCCCCCCCC)c(C(=O)OCCCCCCCC)c1,inactive,
CCC(C)c1ccc(O)cc1 (stereo not given),inactive,
Cc1ccc(N)cc1,inactive,
Cn1cc(-c2ccccc2)c(=O)c(-c2cccc(C(F)(F)F)c2)c1,inactive,
[O-][Cl+]O,inactive,
CN(C)C(=O)Nc1ccc(Cl)cc1,inactive,
COC(=O)Nc1nc2ccccc2[nH]1,inactive,
O=C1CCCO1,inactive,
CCC[CH2][Sn]([Cl])([CH2]CCC)[CH2]CCC,inactive,
